The values that follow come from PubChem BioAssay (EPA / NIEHS).

Broadly, the AC50 is the concentration at which the activity in the assay is half-maximal.

Test [1] in a line: ATG_XTT_Cytotoxicity: Cytotoxicity Assessment in the Attagene TRANS-FACTORIAL HepG2 Assay (AID 2283584).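 As to AC50: cells exposed to compound for 24 h before reading; active means loss of viability signal versus DMSO baseline.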 The essentials: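 XTT readout of cell number in transfected HepG2 cells, 24 h post-dosing; DMSO serves as negative control and baseline, with activity taken as loss of viability signal.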
Test [2] can be described thus: TOX21_p53_BLA_p2_viability: Viability Assessment in the Tox21 HCT-116 p53 Agonism Beta-lactamase Assay, Phase 2 (AID 2283591).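 Also: compound exposure lasted 16 h at 37 °C; actives lower the ATP signal meaning cytotoxicity.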 The essentials:
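Cytotoxicity readout: CellTiter-Glo ATP luminescence, 30 min at room temperature, after the beta-lactamase read. Cells were HCT116 exposed 16 h at 37C to compounds pin-transferred at 217-fold dilution from DMSO stocks.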

Test [3] has as its target Cellular tumor antigen p53 (Homo sapiens) (UniProt P04637). Nature of the test: TOX21_p53_BLA_p2_ratio: Tox21 HCT-116 p53 Agonism Beta-lactamase Assay, Ratio, Phase 2 (AID 2283592). The method in brief: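 In this cell-based reporter format, HCT116 cells were dosed with chemicals delivered from DMSO by 217-fold dilution and incubated 16 h at 37C. Emission at 460 and 530 nm after 2 h CCF4-AM loading provided the ratio, fitted upward versus DMSO.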

A short description of test [4]: TOX21_p53_BLA_p3_viability: Viability Assessment in the Tox21 HCT-116 p53 Agonism Beta-lactamase Assay, Phase 3 (AID 2283593).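 Also: cells exposed to compound for 16 h before reading.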 The method in brief:
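Cellular ATP was quantified by CellTiter-Glo luminescence, read after 30 min at room temperature. Beforehand, HCT116 cells (4000/well) received compound 5 h post-seeding, 217-fold diluted from DMSO, then incubated 16 h at 37C.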

The target of test [5] is Cellular tumor antigen p53 (Homo sapiens) (UniProt P04637). Nature of the test: TOX21_p53_BLA_p3_ratio: Tox21 HCT-116 p53 Agonism Beta-lactamase Assay, Ratio, Phase 3 (AID 2283596). The essentials:
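HCT116 p53-bla cells (4000/well) given compound in DMSO (217-fold dilution) after 5 h, incubated 16 h at 37C. CCF4-AM substrate 2 h at room temperature; 460/530 nm emission ratio, gain fitted against DMSO.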

A short description of test [6]: TOX21_p53_BLA_p4_viability: Viability Assessment in the Tox21 HCT-116 p53 Agonism Beta-lactamase Assay, Phase 4 (AID 2283597).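 Also: hits lower the luminescence signal meaning cytotoxicity.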 The essentials:
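We seeded HCT116 p53 reporter cells at 4000/well and waited 5 h. We then added compounds in DMSO at a 217-fold dilution and incubated for 16 h. Viability was read as CellTiter-Glo luminescence after 30 min at RT.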

Test [7] deals with Cellular tumor antigen p53 (Homo sapiens) (UniProt P04637). The test can be described thus: TOX21_p53_BLA_p5_ratio: Tox21 HCT-116 p53 Agonism Beta-lactamase Assay, Ratio, Phase 5 (AID 2283599). The essentials: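 Beta-lactamase reporter ratio (blue 460 nm over green 530 nm, 405 nm excitation) after 2 h CCF4-AM loading, in HCT-116 cells exposed 16 h at 37 C to compounds pinned at 217-fold dilution. Increases relative to DMSO baseline scored.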

Test [8] is described as follows: TOX21_p53_BLA_p5_viability: Viability Assessment in the Tox21 HCT-116 p53 Agonism Beta-lactamase Assay, Phase 5 (AID 2283600). The method in brief: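 Compounds, pinned from DMSO at 217-fold dilution, were left on the cells for 16 h. The viability endpoint was ATP content measured by CellTiter-Glo luminescence, where falling signal reflects cytotoxicity.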
The target in test [9] is Cellular tumor antigen p53 (Homo sapiens) (UniProt P04637). Nature of the test: TOX21_p53_BLA_p4_ratio: Tox21 HCT-116 p53 Agonism Beta-lactamase Assay, Ratio, Phase 4 (AID 2283601). The method in brief: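 Signal is the blue/green (460nm/530nm) ratio of cleaved versus uncleaved CCF4-AM substrate, read after 2 h substrate loading. Cells were HCT116 carrying the p53-responsive beta-lactamase reporter, dosed 16 h at 37C, 5% CO2; CellTiter-Glo measured in parallel.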

Test [10] in a line: Tanguay_ZF_120hpf_MORT_legacy: (Legacy) Oregon State University Tanguay Lab 120 Hour Post-fertilization zebrafish Assay for Mortality (AID 2283633).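 As to AC50: fitted as increase in binary mortality versus DMSO negative control.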 The method in brief: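 Brightfield scoring of embryo death (binary) at 24 and 120 hpf; static exposure 6–120 hpf, 28C, sealed and foil-covered. Pronase-dechorionated 5D wild-type larvae, single embryo per well. DMSO 0.64% v/v; trimethyltin chloride 5uM positive control.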

The nature of test [11]: Tanguay_ZF_120hpf_YSE_legacy: (Legacy) Oregon State University Tanguay Lab 120 Hour Post-fertilization zebrafish Assay for Yolk Sac Edema (AID 2283634).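 As to AC50: actives raise the incidence of yolk sac edema above the DMSO baseline.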 The essentials:
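Binary brightfield scoring of yolk sac edema at 120 hpf; DMSO baseline, gain-of-signal fitting. Dechorionated 5D larvae, one per well, static exposure 6–120 hpf, 28C, 0.64% DMSO. Dead embryos not scored.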

Test [12] is described as follows: Tanguay_ZF_120hpf_AXIS_legacy: (Legacy) Oregon State University Tanguay Lab 120 Hour Post-fertilization zebrafish Assay for Body Axis Malformation (AID 2283635).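 As to AC50: potency for an increased fraction of larvae scored with body axis malformation.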 The essentials:
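Embryos: 5D wild-type, pronase-dechorionated 4 hpf; static exposure 6–120 hpf, 28C, sealed, dark, 1 embryo/well, 0.64% DMSO. 120 hpf axis malformation scored present/absent; dead embryos excluded. Analysed as gain of signal vs DMSO.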

The nature of test [13]: Tanguay_ZF_120hpf_EYE_legacy: (Legacy) Oregon State University Tanguay Lab 120 Hour Post-fertilization zebrafish Assay for Eye Malformation (AID 2283636). The method in brief: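 Read-out is binary presence or absence of eye malformation, scored by brightfield microscopy at 120 hpf. Single larvae were exposed from 6 hpf in embryo medium containing 0.64% DMSO, with DMSO as baseline.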

A short description of test [14]: Tanguay_ZF_120hpf_SNOU_legacy: (Legacy) Oregon State University Tanguay Lab 120 Hour Post-fertilization zebrafish Assay for Snout Malformation (AID 2283637). The essentials: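 Snout malformation read as a yes/no call on brightfield images of 120 hpf larvae (Tropical 5D strain). Static exposure began at 6 hpf on dechorionated embryos in 0.64% DMSO, with gain of signal analysed versus DMSO controls.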

Test [15] is described as follows: Tanguay_ZF_120hpf_JAW_legacy: (Legacy) Oregon State University Tanguay Lab 120 Hour Post-fertilization zebrafish Assay for Jaw Malformation (AID 2283638).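 As to AC50: active means more embryos with jaw malformation than DMSO controls.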 The essentials:
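Binary jaw-malformation calls at 120 hpf by brightfield imaging; DMSO (0.64% v/v) = baseline. Embryos: 5D wild-type, pronase-dechorionated, one per well from 6 hpf, static exposure, 28C, sealed, dark.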

Test [16] in a line: Tanguay_ZF_120hpf_OTIC_legacy: (Legacy) Oregon State University Tanguay Lab 120 Hour Post-fertilization zebrafish Assay for Otic Vesicle Malformation (AID 2283639). The method in brief: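 Tropical 5D wild-type zebrafish embryos were exposed statically in sealed, foil-covered plates at 28C until 120 hpf, with 0.64% (vol/vol) DMSO final. Otic vesicle malformation was scored present/absent by brightfield microscopy, with DMSO as baseline.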

Test [17] in a line: Tanguay_ZF_120hpf_SOMI_legacy: (Legacy) Oregon State University Tanguay Lab 120 Hour Post-fertilization zebrafish Assay for Somite Malformation (AID 2283647). The method in brief: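 Binary brightfield scoring of somite defects at 120 hpf in 5D wild-type larvae; one dechorionated embryo per well, static exposure from 6 hpf, 28C, sealed and dark. Final DMSO 0.64%; trimethyltin chloride 5uM positive control.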

Test [18] in a line: Tanguay_ZF_120hpf_CFIN_legacy: (Legacy) Oregon State University Tanguay Lab 120 Hour Post-fertilization zebrafish Assay for Caudal Fin Malformation (AID 2283649). The method in brief:
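Dechorionated 5D wild-type zebrafish, static exposure 6–120 hpf, 28C, sealed and dark, 0.64% v/v DMSO final. Binary fin-malformation call at 120 hpf, brightfield; gain of signal vs DMSO baseline.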

Test [19] can be described thus: Tanguay_ZF_120hpf_PFIN_legacy: (Legacy) Oregon State University Tanguay Lab 120 Hour Post-fertilization zebrafish Assay for Pectoral Fin Malformation (AID 2283648).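 Also: each larva judged yes or no for fin defect by brightfield with dead larvae skipped.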 The method in brief: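 5D WT zebrafish; pronase dechorionation 4 hpf; 1 embryo/well at 6 hpf; static exposure to 120 hpf, 28C, sealed, foil-covered; final DMSO 0.64% v/v; 5 uM trimethyltin chloride positive control; fin defect scored yes/no.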

Where “and” joins values, the source holds several entries; their conditions need not be identical. Equal entries are not always repeated. Results filed as inconclusive are left out. The source holds several records for some structures; these can differ, active in one and inactive in another. Calls of active or inactive are those of the source. The calls were made as follows: active = hit-call score of the fitted dose curve at least 0.9, where 1 is the maximum; inconclusive = response in the unintended direction; inactive = score below 0.9.

Sequence of Cellular tumor antigen p53 (Homo sapiens) (P04637 whole entry, looked up): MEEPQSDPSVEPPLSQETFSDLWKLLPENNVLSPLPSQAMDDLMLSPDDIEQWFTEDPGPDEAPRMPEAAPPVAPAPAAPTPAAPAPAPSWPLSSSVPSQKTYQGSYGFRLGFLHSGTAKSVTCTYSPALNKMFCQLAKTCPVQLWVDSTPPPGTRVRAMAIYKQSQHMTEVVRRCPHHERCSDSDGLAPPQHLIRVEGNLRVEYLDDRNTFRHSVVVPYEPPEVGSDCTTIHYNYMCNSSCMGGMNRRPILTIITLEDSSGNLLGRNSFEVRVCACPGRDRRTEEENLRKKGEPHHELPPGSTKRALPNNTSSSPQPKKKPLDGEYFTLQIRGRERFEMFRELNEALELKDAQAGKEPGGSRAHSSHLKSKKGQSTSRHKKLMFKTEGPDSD

With `Oc1ccc(Cl)cc1Cc1ccccc1`, the compound was called inactive in test [1], in test [3], in [4], in [5], in test [8] and in test [9]. The compound was called inactive in [11], in test [12], in test [13], in [14], in test [15] and in test [16]. Also, the compound was classed as inactive in test [17] and in [18]. In addition, the AC50 was 70.3 µM (active) and 66.7 µM (active) in test [2]; 85 µM (active) and 57.2 µM (active) in test [3]; 72.8 µM (active) in test [4]; 67.5 µM (active) and 23.3 µM (active) and 36.5 µM (active) in test [6]; 79 µM (active) and 86.7 µM (active) in [7]; 73.6 µM (active) and 70.6 µM (active) in test [8]. Further, the concentration at half-maximal activity (AC50) is 86.5 µM (active) and 41.3 µM (active) in [9]; 10.8 µM (active) and 6.48 µM (active) and 36 µM (active) in test [10].
As to `O=C(O)COc1ccc(Cl)cc1Cl`, the outcome in test [1], in [2], in test [3], in test [4], in test [6] and in [7] was inactive. Moreover, the outcome in test [8], in test [9], in test [10], in test [11], in test [12] and in test [14] was inactive. For the same compound, the result in test [15], in test [16] and in [18] was inactive. Further, the AC50 in test [9] is 0.116 nM (active).
In the case of `CC1(c2ccc(Oc3ccccc3)cc2)OC(=O)N(Nc2ccccc2)C1=O` (stereo not given), the call in test [2], in [4], in [5], in test [8], in test [10] and in test [11] was inactive. For the same compound, the compound was called inactive in test [12], in test [13], in test [14], in test [15], in test [16] and in [19]. Besides, the outcome in test [18] was inactive. In addition, the AC50 was 16.9 µM (active) in test [3], 19.5 µM (active) in test [6], 46.4 µM (active) in [7] and 51200 nM (active) in test [9].
With `CC(C)(C)C(O)/C(=C\c1ccc(Cl)cc1Cl)n1cncn1` (stereo not given), the concentration at half-maximal activity (AC50) in test [1] is 56.3 µM (active); in test [6], 51.8 µM (active); in test [11], 34.4 µM (active); in test [12], 70.7 µM (active); in test [13], 37.4 µM (active); in [14], 30.9 µM (active). The AC50 in test [15] is 25 µM (active); in [16] it was 11.6 µM (active). The result in test [2], in test [3], in test [4], in test [5], in test [7] and in test [8] was inactive. Further, the outcome in [9], in [10] and in test [17] was inactive.
Consider `N#Cc1c(Cl)c(Cl)c(Cl)c(C#N)c1Cl`, for which the AC50 in [2] was 22.5 µM (active); in test [3], 15.7 µM (active); in test [4], 20.7 µM (active) and 23.1 µM (active); in test [5], 815 nM (active) and 77.5 µM (active); in test [6], 2.04 µM (active) and 2.82 µM (active); in test [7], 85.4 µM (active) and 17.1 µM (active). In addition, the AC50 is 17.1 µM (active) and 15.8 µM (active) in test [8]; 1.11 µM (active) and 1.12 µM (active) in test [9]; 24.8 µM (active) in test [10]. Further, the result in [2], in [3], in test [12], in test [13], in test [14] and in test [15] was inactive. Further, the outcome in test [16], in [17] and in test [18] was inactive.
